Our source for the composite z-score and z-score values is PubChem BioAssay.

Assay [1] deals with Human papillomavirus type 1a protein E7 (residues 44-93). Nature of the assay: small molecules binding HPV E7 44-93 – biochemical, small-molecule microarray, residues 44-93, 635 nm fluorescence, primary screen (AID 1108).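 Note: E7 fragment applied at 1 µg/mL in TBST for 1 h at 4 C; score combines spot fluorescence with its signal to noise ratio.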 The settings on record: fluorescence 635 nm, higher = more signal.
Assay [2] can be described thus: hepatitis C replication reporter changes, two-sided – Huh7 cells, luciferase reporter, HCV replication inhibitor project, primary screen (AID 1109).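 Note: huh7 hepatoma cells harbouring a luciferase neomycin HCV replicon reporter; luciferase luminescence as measure of HCV replicon replication; test concentration not given here.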 Conditions: Huh7 HCV replicon luciferase reporter, 48 h; higher = more signal.
Assay [3] has as its target Left-right determination factor 2 (Homo sapiens) (UniProt O00292). Nature of the assay: small molecules binding LEFTY2 protein – biochemical, small-molecule microarray, 635 nm fluorescence scan, primary screen (AID 1110). The settings on record: higher = more signal.
Assay [4] addresses Calmodulin-1 (Homo sapiens) (UniProt P0DP23). Nature of the assay: small molecules binding calmodulin-1 with EGTA – biochemical, small-molecule microarray, Cy5-labelled CALM1, profiling panel (AID 1111).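 Note: labelled calmodulin applied in Tris saline Tween buffer holding calcium plus EGTA and DTT.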 The settings on record: Cy5-CALM1 binding fluorescence, higher = more signal.
Assay [5] shares this target. Nature of the assay: small molecules binding Ca-loaded calmodulin-1 – biochemical, small-molecule microarray, Cy5-labelled CALM1, plus calcium, artefact control for SMM control-protein annotation, profiling panel (AID 1112).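 Note: score merges spot fluorescence with signal to noise from triplicate slides.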 Conditions: Cy5-CALM1 binding fluorescence, higher = more signal.
The nature of assay [6]: probe aWnt5a binding to arrayed compounds – biochemical, biotinylated probe, 635/667 nm fluorescence, primary screen (AID 1113).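 Note: score merges 667 nm fluorescence intensity with signal-to-noise per printed feature.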 The settings on record: small-molecule microarray, higher = more signal.
Assay [7] is described as follows: probe aShh binding to arrayed compounds – biochemical, biotinylated probe, 635/667 nm fluorescence, primary screen (AID 1114).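 Note: probe is biotin-labelled aShh protein from a stem cell growth factor screen; measures binding of labelled protein to compounds printed on the slide; score merges feature fluorescence at 667 nm with signal-to-noise.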 The settings on record: small-molecule microarray, higher = more signal.
Assay [8] can be described thus: probe aNog binding to arrayed compounds – biochemical, biotinylated probe, 635/667 nm fluorescence, primary screen (AID 1115).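 Note: probe is biotinylated aNog protein used at 0.15 µg/mL for 1 h at 4 C; z-score combines 667 nm fluorescence of each spot with its signal to noise.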 The settings on record: small-molecule microarray, higher = more signal.
In assay [9] the target is Torsin-1A-interacting protein 1 (Homo sapiens) (UniProt Q5JTV8). The assay is described as follows: compound microarray binding of lysate hLAP1 – cell lysate, small-molecule microarray, COS7 lysate, 635/667 nm fluorescence, primary screen (AID 1116). The settings on record: 635 nm fluorescence, higher = more signal.
Chain of Torsin-1A-interacting protein 1 (Homo sapiens) (Q5JTV8 whole entry, looked up): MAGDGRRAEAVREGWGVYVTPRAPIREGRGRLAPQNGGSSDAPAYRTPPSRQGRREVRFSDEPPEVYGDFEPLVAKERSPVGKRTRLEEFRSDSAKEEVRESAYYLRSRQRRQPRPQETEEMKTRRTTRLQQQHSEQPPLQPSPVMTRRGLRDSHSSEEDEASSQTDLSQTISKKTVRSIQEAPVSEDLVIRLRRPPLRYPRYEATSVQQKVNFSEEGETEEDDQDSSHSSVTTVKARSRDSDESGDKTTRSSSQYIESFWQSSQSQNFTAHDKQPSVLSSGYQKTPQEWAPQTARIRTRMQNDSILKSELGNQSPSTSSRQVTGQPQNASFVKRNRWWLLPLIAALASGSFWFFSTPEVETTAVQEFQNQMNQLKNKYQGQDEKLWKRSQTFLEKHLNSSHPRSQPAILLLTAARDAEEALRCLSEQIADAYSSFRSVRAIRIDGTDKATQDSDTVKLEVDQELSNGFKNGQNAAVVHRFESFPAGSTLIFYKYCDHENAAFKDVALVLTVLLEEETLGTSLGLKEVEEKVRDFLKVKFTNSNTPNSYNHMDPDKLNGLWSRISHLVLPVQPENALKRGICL
Assay [10] has as its target Alpha-bungarotoxin (Bungarus multicinctus) (UniProt P60615). The assay is described as follows: compounds binding labelled alpha-BTX control protein – biochemical, small-molecule microarray, Alexa647 label, 635/667 nm fluorescence, artefact control for SMM control protein annotation, profiling panel (AID 1117). The settings on record: alpha-BTX-A647 binding fluorescence, higher = more signal.

Chain of Alpha-bungarotoxin (Bungarus multicinctus) (P60615 whole entry, looked up): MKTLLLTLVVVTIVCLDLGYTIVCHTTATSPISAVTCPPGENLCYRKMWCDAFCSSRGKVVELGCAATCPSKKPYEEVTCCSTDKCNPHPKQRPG
Chain of Left-right determination factor 2 (Homo sapiens) (O00292 whole entry, looked up): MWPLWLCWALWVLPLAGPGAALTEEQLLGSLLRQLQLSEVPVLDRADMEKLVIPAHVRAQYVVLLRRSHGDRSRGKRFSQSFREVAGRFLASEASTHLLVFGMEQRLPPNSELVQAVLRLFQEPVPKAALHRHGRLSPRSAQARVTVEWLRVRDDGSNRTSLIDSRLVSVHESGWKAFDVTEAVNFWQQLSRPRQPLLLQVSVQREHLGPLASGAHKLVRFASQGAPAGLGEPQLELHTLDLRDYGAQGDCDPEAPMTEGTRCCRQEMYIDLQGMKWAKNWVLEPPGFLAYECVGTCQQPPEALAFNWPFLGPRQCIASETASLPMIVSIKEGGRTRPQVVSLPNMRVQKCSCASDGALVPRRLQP

Regarding `CCOC(=O)C[C@H]1[C@H](OC(=O)c2cc3ccccc3oc2=O)[C@@H](NC(=O)C2CCCCC2)c2cc(OCCCO)ccc2N1C(=O)Cc1ccc(OC)cc1`, the composite z-score in assay [1] is 0.612; in assay [3], 0.304; in assay [4], 0.126; in assay [5] it was -0.182; in assay [6] it was 0.0633; in assay [7], 0.42. Also, the values for the composite z-score in assay [8], in assay [9] and in assay [10] were 0.23, 0.404 and 0.25, respectively. Moreover, in [2], the z-score was -0.938.

Consider `C=CCC(OC(C)=O)[C@@H]1[C@@H](N(Cc2cc3ccccc3o2)C(=O)Cc2ccc(OC)cc2)c2cc(OCCCO)ccc2N1C(=O)Cc1ccc2ccccc2c1` (stereo not given in full), for which the composite z-score in assay [1] is -0.687; in assay [3], -0.487; in [4] it was -0.197; in [5], 0.191; in [6], -0.0704; in assay [7], 0.0815. Also, the composite z-score is -0.0642 in assay [8], 0.475 in [9] and 0.615 in assay [10]. This molecule also returned a z-score in [2] of -0.739.

As to `COCCOC(=O)N1C(=O)[C@@]2(c3cc(C#CC4(O)CCCCCC4)ccc31)[C@H](C(=O)N1CCc3cc(OC)c(OC)cc3C1)[C@H]1C(=O)O[C@H](c3ccccc3)[C@H](c3ccccc3)N1[C@@H]2c1ccc(O)cc1`, the composite z-score in [1] is 1.02; in [3] it was 0.729; in [4], 0.621; in assay [5], -0.394; in assay [6], -0.0512; in assay [7], 0.191. Moreover, the values for the composite z-score in assay [8], in assay [9] and in assay [10] were -0.411, 1.12 and 1.17, respectively. The same molecule registered a z-score in [2] of -1.01.

In the case of `COCCOC(=O)N1C(=O)[C@@]2(c3cc(C#CC4(O)CCCCCC4)ccc31)[C@H](c1ccc(OCCO)cc1)N1[C@H](c3ccccc3)[C@H](c3ccccc3)OC(=O)[C@H]1[C@@H]2C(N)=O`, the composite z-score in assay [1] is 0.448; in assay [3], 0.547; in assay [4], 1.04; in [5], -0.111; in [6], -0.0472; in assay [7], 0.199. Further, the composite z-score in [8] is 0.53; in assay [9], 1.73; in [10] it was 1.9. This molecule also returned a z-score in assay [2] of -2.2.

As for `C=CC[C@]1(C(=O)OC)N=C(c2ccc(OCCCO)cc2)O[C@H]1c1ccccc1N=[N+]=[N-]`, the composite z-score was 1.06 in assay [1]; 0.786 in [3]; 0.592 in assay [4]; -0.357 in [5]; 0.194 in [6]; 0.598 in [7]. The composite z-score in assay [8] amounted to 1.7; in assay [9] it was 0.387; in [10], 0.935. In assay [2], the z-score came to 0.452.

On to `CC(C)[C@@H](C(=O)O)n1cc(-c2ccccc2)nn1`, for which the composite z-score is 0.972 in [1]; 0.396 in assay [3]; 0.913 in [4]; 0.957 in assay [5]; 0.0145 in [6]; 0.227 in [7]. Besides, the figures for the composite z-score in assay [8], in assay [9] and in [10] were -0.0238, 0.941 and 1.03, respectively. In assay [2], this molecule came in with a z-score of 0.281.

As for `COCC1=C([C@H](O)CCc2ccccc2)[C@H](CO)n2c(=O)n(-c3ccccc3)c(=O)n2C1`, the composite z-score is -0.253 in assay [1]; 0.292 in [3]; -0.357 in assay [4]; -0.764 in assay [5]; -0.175 in assay [6]; -0.0553 in assay [7]. The composite z-score in assay [8] was -0.0927; in assay [9], -0.103; in [10], -0.349. Besides, the z-score in [2] was -0.482.

On to `NC(=O)NCC#Cc1ccc2c(c1)[C@]1(C(=O)N2)[C@H](C(=O)N2CCCCCCC2)[C@H]2C(=O)O[C@H](c3ccccc3)[C@H](c3ccccc3)N2[C@@H]1c1ccc(O)cc1`, for which the composite z-score is 0.0787 in assay [1]; 0.953 in assay [3]; 2.38 in assay [4]; 0.509 in [5]; 0.754 in assay [6]; 1.54 in assay [7]. The composite z-score in assay [8] was determined as 2.78; in assay [9] it was 2.19; in assay [10], 2.01. The molecule also displayed a z-score in [2] of -1.13.

Regarding `C=C(COC)C(=O)CC[C@@H](OC(C)=O)c1ccc(OCCO)cc1`, the composite z-score was -0.133 in assay [1]; -0.374 in [3]; -0.473 in assay [4]; -0.621 in [5]; -0.154 in assay [6]; 0.0373 in assay [7]. Moreover, the composite z-score in assay [8] came out at 0.197; in [9], 0.119; in assay [10] it was 1.39. This molecule had a z-score in [2] of -1.23.

Turning to `C=CCNC(=O)[C@@H]1[C@H]2C(=O)O[C@H](c3ccccc3)[C@H](c3ccccc3)N2[C@H](c2ccc(O)cc2)[C@@]12C(=O)Nc1ccc(C#CC3(O)CCCCCC3)cc12`, the composite z-score in [1] is 0.754; in assay [3], 0.0712; in assay [4] it was -0.542; in [5], -0.0571; in assay [6] it was -0.127; in [7] it was 0.488. Further, the composite z-score in assay [8] is -0.499; in assay [9], 0.824; in [10] it was -0.243. The molecule further yielded a z-score in assay [2] of -0.608.

`CC(C)C(=C=CC[C@@H](O)c1ccc(OCCO)cc1)CCO`: the composite z-score in assay [1] was 0.0426; in assay [3], -0.141; in assay [4] it was 0.236; in assay [5], -0.421; in [6], -0.18; in [7] it was -0.237. Further, the composite z-score in assay [8] is -0.178; in assay [9], -0.117; in [10] it was 0.441. The z-score in [2] is -0.283.
